Source: PubChem BioAssay (National Center for Advancing Translational Sciences (NCATS))
Compounds with a hit are over-represented: about 2.1% of the library has one in this group of screens.
Glioma ERSR ind: ER stress response induction in glioma | U87-MG GRP78 promoter luciferase reporter, 16 h | Potency, µM, actives largely listed as activators | 420,000 compounds, 0.02% hits | AID 602332; further: series mostly up to about 76 µM; nearly all actives have a fitted effect of over 35% in size
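ERSR induction read as luciferase luminescence (Bright-Glo, 10 min at room temperature) in stably transfected human U87-MG glioma cells exposed to compounds for 16 h, using GRP78 as sensor.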
Mito fusion yeast: inhibitors of mitochondrial division or activators of mitochondrial fusion | S. cerevisiae fusion-defective mutant growth rescue, CellTiterGlo 48 h | Potency, µM (titrated, usually from 46.1 µM), most hits filed as activators | 320,000 compounds, 0.23% hits | AID 485298; further: nearly all actives have a fitted effect of over 45% in size
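Luminescent cell viability in 1536-well qHTS format served as the measure of rescued growth in ts fusion-mutant S. cerevisiae cultured on non-fermentable YPEG for 48 hours at 37C.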
AT treatment: potential ataxia-telangiectasia treatment; F2112 A-T fibroblasts, KAP-1 phosphorylation AlphaLISA; neocarzinostatin DNA damage 30 min before lysis; Potency, µM (doses to about 57.5 µM), hits mostly activators; 320,000 compounds, 0.19% hits; AID 485349; further: nearly all actives have a fitted effect of over 45% in size
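ATM-like activity read as KAP-1 phosphorylation via AlphaLISA donor/acceptor antibody pairs after lysis and 6 hr at 25C. Cells were ATM-null patient fibroblasts (F2112, hTERT), dosed 60 min, then exposed to the DSB inducer NCS for 30 min.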
TDP43 rescue: inhibitors of TDP-43 toxicity in yeast; Potency, µM (series often up to 46.1 µM), hits mostly activators; TDP-43 expressing yeast growth rescue, BacTiter-Glo, 24 h; 410,000 compounds, 1.8% hits; further: nearly all actives have a fitted effect of over 50% in size
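Yeast expressing TDP-43 (pregrown in raffinose, seeded at OD600=0.02 in galactose medium) exposed to compounds 24 hr at 30 deg C. Growth read by BacTiter-Glo luminescence; rescue of toxicity appears as increased signal.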
aSyn rescue: alpha-synuclein toxicity inhibition in yeast; Yeast expressing alpha-synuclein, growth rescue, BacTiter-Glo, 24 h; Potency, µM (doses to about 46.1 µM), hits mostly activators; 370,000 compounds, 0.14% hits; AID 652106; further: nearly all actives have a fitted effect of over 65% in size
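Readout is rescue of growth in alpha-synuclein-expressing yeast, so inhibitors of toxicity appear as activators. Growth after 24 hr at 30 deg C in galactose medium is quantified by luminescence.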
Abeta rescue: compounds reversing amyloid beta toxicity in yeast; yeast expressing A-beta42, growth rescue, OD600, 48 h; response scale: 0% DMSO, 100% iron-clioquinol control; Potency, µM (doses to about 46.1 µM), most hits filed as activators; 410,000 compounds, 0.063% hits; further: nearly all actives have a fitted effect of over 55% in size
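Yeast growth medium received pinned compounds, then yeast cells expressing toxic A-beta were added; plates incubated at 30 C for 48 hr. Growth read as absorbance at 600 nm, normalized to DMSO and equimolar FeCl3 plus clioquinol controls.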
Hits are given with their value; [ ] = remark or other dose. The call rests on the fitted dose curve; in most records, active means well fitted curve in the direction sought with a large enough effect; inconclusive means small, poorly fitted or top-dose-only effect, or another doubt; inactive means no such curve, though single readings can be large; an effect the other way counts as inactive or inconclusive.

CC(=O)c1ccc(F)c(-c2cc(C)cc3c2OC(CNC(=O)Cc2ccc4c(c2)OCO4)C3)c1 (configuration not stated) was read as Glioma ERSR ind inactive.
Screening CCn1c(C)nc2cc(NS(=O)(=O)c3ccccc3)cc(C(=O)N3C[C@@H](C)O[C@@H](C)C3)c21 returned Glioma ERSR ind inactive.
For Cc1cc(C)cc(OCC(=O)NNC(=O)c2ccccn2)c1 the results were Glioma ERSR ind inactive, Mito fusion yeast inactive, AT treatment inactive, TDP43 rescue 20µM, aSyn rescue inconclusive and Abeta rescue inconclusive.
`O=C(c1cnn(-c2nccc(-c3ccccc3F)n2)c1C1CC1)N1CCN(CCO)CC1` gave Glioma ERSR ind inactive.
Cc1cc(Nc2ccccc2F)n2nc(Cc3ccc(Cl)cc3)nc2n1 was read as Glioma ERSR ind inactive, TDP43 rescue inactive and Abeta rescue inactive.
Screening CCc1ccccc1S(=O)(=O)Cc1ccc(C(=O)NCCc2ccc(C)cc2)o1 returned Glioma ERSR ind inactive, TDP43 rescue inconclusive and Abeta rescue inactive.
`COC(=O)CN1C(=O)C2(OCCCO2)c2cc(Br)ccc21` gave Glioma ERSR ind inactive, Mito fusion yeast inactive, AT treatment inactive, TDP43 rescue inactive, aSyn rescue inactive and Abeta rescue inactive.
For Cc1c(C(=O)OC(C)C(=O)N(C)Cc2ccccc2)oc2ccccc12 (configuration not stated) the results were Glioma ERSR ind inactive, AT treatment inactive, TDP43 rescue 35.5µM, aSyn rescue inactive and Abeta rescue inactive.
Screening O=C(/C=C/c1cccc(Cl)c1)Nn1c(-c2cccs2)nc2ccccc2c1=O returned Glioma ERSR ind inactive, Mito fusion yeast 16µM, AT treatment inactive, TDP43 rescue 10µM, aSyn rescue inactive and Abeta rescue inactive.
`Cc1nc(NCc2cnn(C)c2)sc1-c1ccn(-c2cccc(F)c2)n1` gave Glioma ERSR ind inactive.
Screening O=C1Cc2ccccc2C(=O)N1Cc1cccc(Cl)c1 returned Glioma ERSR ind inactive, Mito fusion yeast inactive, AT treatment inactive, TDP43 rescue 12.6µM, aSyn rescue inactive and Abeta rescue inactive.
For CCn1c(C)c(C)c2cc(C(=O)N3CCN(c4ccccc4)CC3)ccc21 the results were Glioma ERSR ind inactive, Mito fusion yeast inactive, AT treatment inactive, TDP43 rescue 22µM, aSyn rescue inactive and Abeta rescue inactive.
`Clc1ccc(-c2csc(N/N=C/c3ccco3)n2)cc1` gave Glioma ERSR ind inactive, Mito fusion yeast inactive, AT treatment inactive, TDP43 rescue 6.3µM, aSyn rescue inactive and Abeta rescue inactive.
`CC(=O)Nc1ccccc1-c1nc(CNC(=O)c2ccc(F)c(F)c2)c(C)o1` gave Glioma ERSR ind inactive.
For CO[C@H]1[C@H](NC(=O)c2ccsc2)c2ccccc2C12CCN(Cc1cccn1-c1ccccn1)CC2 the results were Glioma ERSR ind inactive.
For Cc1cccc2sc(N3CCN(C(=O)c4ccco4)CC3)nc12 the results were Glioma ERSR ind inactive, TDP43 rescue 11µM and Abeta rescue inactive.
Cc1c(C(=O)NC2CCCCC2)sc2ncnc(NCCN(C)C)c12 was read as Glioma ERSR ind inactive.
`N#Cc1ncc(C(F)(F)F)cc1Sc1ccc(N)cc1` gave Glioma ERSR ind inactive, Mito fusion yeast inactive, AT treatment inactive, TDP43 rescue 14.1µM, aSyn rescue inactive and Abeta rescue inconclusive.
`CCOc1ccc(N(CC)C(=O)c2cc3c(s2)-c2ccccc2OC3)cc1` gave Glioma ERSR ind inactive, TDP43 rescue inactive and Abeta rescue inactive.
For COc1cc(=O)n2c(c1C(=O)N(C)Cc1nccs1)CCN(Cc1cc(C)cc(C)c1)CC2 the results were Glioma ERSR ind inactive.
`COc1cc(=O)n2c(c1C(=O)NC(C)c1ccco1)CCN(C(=O)c1ccc3c(c1)OCCO3)CC2` (configuration not stated) gave Glioma ERSR ind inactive.
Cc1cc(=O)n(CC(=O)N2CCN(c3ccc(F)cc3)CC2)c2c1c(C)nn2C was read as Glioma ERSR ind inactive, TDP43 rescue 11µM and Abeta rescue inactive.
Cc1nc(NC(=O)CCc2ccccc2)sc1C was read as Glioma ERSR ind inactive, Mito fusion yeast inactive, AT treatment inactive, TDP43 rescue 12.6µM, aSyn rescue inactive and Abeta rescue inactive.
Screening O=C(C[n+]1cccc(Br)c1)c1ccc(-c2ccccc2)cc1 returned Glioma ERSR ind inactive, Mito fusion yeast inactive, AT treatment inactive, TDP43 rescue 1.58µM, aSyn rescue inactive and Abeta rescue inactive.
CCN(Cc1ccccc1)C(=O)c1cnn(-c2ccc(F)cc2)c1-n1cccc1 was read as Glioma ERSR ind inactive, TDP43 rescue 35.5µM, aSyn rescue inactive and Abeta rescue inactive.
COc1cc2nc(SCc3ccc(Cl)cc3)n3nc(CCn4nc(C)cc4C)nc3c2cc1OC was read as Glioma ERSR ind inactive, TDP43 rescue inactive and Abeta rescue inactive.
For Cc1csc(NC(=O)c2cccn2C)n1 the results were Glioma ERSR ind inactive, Mito fusion yeast inactive, AT treatment inactive, TDP43 rescue inactive, aSyn rescue inactive and Abeta rescue inactive.
For FC(F)(F)c1cc(-c2ccccc2)nc(NCC2CCCO2)n1 (configuration not stated) the results were Glioma ERSR ind inactive, Mito fusion yeast inactive, AT treatment inactive, TDP43 rescue 13µM, aSyn rescue inactive and Abeta rescue inactive.
Screening c1ccc(-c2cc(-c3ccccc3)n3ncnc3n2)cc1 returned Glioma ERSR ind inactive, Mito fusion yeast inactive, AT treatment inactive, TDP43 rescue inactive[0.397 µM], aSyn rescue inactive and Abeta rescue inactive.
Screening O=C1ON=C(c2ccccc2)/C1=C/c1ccccc1 returned Glioma ERSR ind inactive, Mito fusion yeast inactive, AT treatment inactive, TDP43 rescue inconclusive, aSyn rescue inconclusive and Abeta rescue inactive.
COc1ccc(C(=O)O/N=C(\N)c2ccccc2)c(OC)c1 was read as Glioma ERSR ind inactive, Mito fusion yeast inactive, AT treatment inactive, TDP43 rescue 14.1µM, aSyn rescue inactive and Abeta rescue inactive.
For COc1ccccc1Cc1nc2ccccc2nc1SCC(=O)NCc1ccccc1Cl the results were Glioma ERSR ind inactive, TDP43 rescue inconclusive and Abeta rescue inactive.
